Laboratory results taken from the supplement of paper PMC7156485.
± gives the standard deviation of the averaged measurements.

What was measured:
Details in all cases: concentration: 10 µM; 24 h
HCC1569 [1] = assay: cell number relative to DMSO (% of DMSO); higher = more cells (less growth inhibition / toxicity)
Outline: (§1)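 In 384-well plates holding 800 HCC1569 or TDF cells per well in RPMI with 10% FBS, compounds were tested at 10 µM for 24 h at 37 °C in triplicate. Fixation used 3.7% formaldehyde. Staining used a rabbit anti-H1.0 antibody with an AlexaFluor 647 secondary, plus DAPI. Each value, H1.0 nuclear intensity or cell number, is a median of replicates shown as percent of the plate control, and HCC1569 values were smoothed for positional effects.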

TDF [2] = assay: as above
Outline: as §1

TDF [3] = assay: H1.0 immunofluorescence intensity relative to DMSO (% of DMSO); higher = stronger H1.0 induction, active = 120 or more
Outline: as §1

HCC1569 [4] = assay: H1.0 immunofluorescence intensity relative to DMSO (% of DMSO); higher = stronger H1.0 induction, active = 140 or more
Outline: as §1
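Wherever H1.0 immunofluorescence intensity relative to DMSO is given: TDF is a line of transformed human dermal fibroblasts of mesenchymal origin.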
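Wherever cell number relative to DMSO is given: TDF denotes transformed human dermal fibroblasts of mesenchymal origin.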

| SMILES | cell number (HCC1569 [1]) | cell number (TDF [2]) | H1.0 immunofluorescence intensity (TDF [3]) | H1.0 immunofluorescence intensity (HCC1569 [4]) |
| --- | --- | --- | --- | --- |
| CC(ONC(=O)c1cc(C(F)(F)F)cc(C(F)(F)F)c1)C(=O)Nc1ccc(Cl)cc1 (configuration not stated) | 85.2 | 93.3 | 103 (inactive) | 144 (active) |
| CC12CCC3c4ccc(O)cc4CC(CCCCCCCCCS(=O)CCCC(F)(F)C(F)(F)F)C3C1CCC2O (configuration not stated) [Fulvestrant] | 94.7 | 94.3 | 104 (inactive) | 110 (inactive) |
| CCC1(O)CC2CN(CCc3c([nH]c4ccccc34)C(C(=O)OC)(c3cc4c(cc3OC)N(C)C3C(O)(C(N)=O)C(O)C5(CC)C=CCN6CCC43C65)C2)C1.O=S(=O)(O)O (configuration not stated) [Vindesine sulfate] | 55.4 | 8.86 | 155 (active) | 179 (active) |
| CCC(CCC(C)C1CCC2C3CC=C4CC(O)CCC4(C)C3CCC12C)C(C)C (configuration not stated) | 99.8 | 92.5 | 105 (inactive) | 90.6 (inactive) |
| Cl.Cl.O=S(=O)(c1cccc2cnccc12)N1CCCNCC1 | 107 | 95 | 99.5 (inactive) | 94.3 (inactive) |
| CCCCCCCCCCCCCCCCOCC(CO)OC (configuration not stated) [1-Hexadecyl-2-O-methyl-glycerol] | 103 | 109 | 95.3 (inactive) | 98.4 (inactive) |
| COc1cc(C2Oc3cc(C4Oc5cc(O)cc(O)c5C(=O)C4O)ccc3OC2CO)ccc1O (configuration not stated) [Silybine] | 100 | 103 | 95.9 (inactive) | 90.2 (inactive) |
| Cc1cnc(NC(=O)C2=C(O)c3ccccc3S(=O)(=O)N2C)s1 [Meloxicam] | 103 | 105 | 96.1 (inactive) | 104 (inactive) |
| O=C(O)CCC(=O)N1CCC[C@H]1C(=O)O [N-Succinyl-L-proline] | 99.6 | 100 | 102 (inactive) | 104 (inactive) |
| O=c1c2ccccc2nc2n1CCc1c-2[nH]c2ccccc12 [Rutaecarpine] | 102 ± 6.6 | 103.4 ± 0.87 | 94.9 (inactive) | 102 (inactive) |
| Brc1c(Br)c(Br)c2[nH]cnc2c1Br [4,5,6,7-tetrabromo-1H-benzimidazole] | 69.9 | 71.5 | 111 (inactive) | 103 (inactive) |
| CS(=O)(=O)O.O=C1Nc2ccc(-c3cccnc3)cc2C1=Cc1ccc[nH]1 [JAK3 Inhibitor VI] | 73 | 47.7 | 108 (inactive) | 130 (inactive) |
| NCC1OC(OC2C(N)CC(N)C(OC3OC(CO)C(O)C(N)C3O)C2O)C(O)C(O)C1O.O=S(=O)(O)O (configuration not stated) [Kanamycin sulfate] | 99.5 | 106 | 99.3 (inactive) | 90.1 (inactive) |
| CCN(CC)C(=S)SSC(=S)N(CC)CC [Tetraethylthiuram disulfide] | 97.2 | 54 | 120 (inactive) | 102 (inactive) |
| NC1CONC1=O (racemic) [DL-Cycloserine] | 101 | 96.8 | 92 (inactive) | 92.3 (inactive) |
| COC(=O)Nc1nc2ccc(S(=O)c3ccccc3)cc2[nH]1 (configuration not stated) [Oxfendazole] | 100 | 68.2 | 108 (inactive) | 124 (inactive) |
| COC12C(COC(N)=O)C3=C(C(=O)C(C)=C(N)C3=O)N1CC1NC12 (configuration not stated) [Mitomycin C] | 73.2 ± 6 | 47.6 ± 1.8 | 105 (inactive) | 96.2 (inactive) |
| COc1ccccc1N1CCN(CCCNc2c(C)c(=O)n(C)c(=O)n2C)CC1 [Urapidil, 5-Methyl-] | 105 | 121 | 96.7 (inactive) | 108 (inactive) |
| Cn1c(=O)[nH]c2ncn(C)c2c1=O [1,7-Dimethylxanthine] | 102 | 98.9 | 88 (inactive) | 85.7 (inactive) |
| CN(C)CCOc1cc(-c2cn[nH]c2)ccc1NC(=O)C1COc2ccccc2O1 (configuration not stated) | 103 | 95.7 | 87.3 (inactive) | 112 (inactive) |
| CC(C)(C)c1ccc(S(=O)(=O)NCc2ccc(C(=O)Nc3cccnc3)cc2)cc1 | 98.2 | 108 | 86.8 (inactive) | 107 (inactive) |
| Br.CN1CCc2cc(O)c(O)cc2C(c2ccccc2)C1 (configuration not stated) | 105 | 98.2 | 89.8 (inactive) | 105 (inactive) |
| O=C1c2ccccc2-c2n[nH]c3cccc1c23 | 93.2 | 107 | 92 (inactive) | 138 (inactive) |
| CCCCCC=CCC=CCC=CCCCCC(=O)O [γ-Linolenic acid (18:3 n-6)] | 99.3 | 96.9 | 96.6 (inactive) | 98.8 (inactive) |

| SMILES | cell number (HCC1569 [1]) | cell number (TDF [2]) | H1.0 immunofluorescence intensity (TDF [3]) | H1.0 immunofluorescence intensity (HCC1569 [4]) |
| --- | --- | --- | --- | --- |
| CCC1(O)C(=O)OCc2c1cc1n(c2=O)Cc2cc3c(CN(C)C)c(O)ccc3nc2-1.Cl (configuration not stated) [Topotecan.HCl] | 65.7 | 17.1 | 154 (active) | 96.3 (inactive) |
| O=c1c(-c2ccc(O)cc2)coc2cc(O)ccc12 [Daidzein] | 101 ± 2.1 | 107 ± 14 | 92.4 (inactive) | 94.6 (inactive) |
| CCC1(O)CC2CN(CCc3c([nH]c4ccccc34)C(C(=O)OC)(c3cc4c(cc3OC)N(C)C3C(O)(C(=O)OC)C(OC(C)=O)C5(CC)C=CCN6CCC43C65)C2)C1 (configuration not stated) [Vinblastine] | 53.6 | 9.51 | 161 (active) | 164 (active) |
| O=C(O)CCCC=CCC1C2CCC(O2)C1CNNC(=O)Nc1ccccc1 (configuration not stated) | 102 | 103 | 92.8 (inactive) | 99.7 (inactive) |
| Nc1nc2ccc(Cl)cc2n2c(-c3ccccc3)nnc12 [8-chloro-1-phenyl[1,2,4]triazolo[4,3-a]quinoxalin-4-ylamine] | 104 | 102 | 93.9 (inactive) | 99 (inactive) |
| CC(C(=O)O)c1ccc(CC2CCCC2=O)cc1 (configuration not stated) [loxoprofen] | 103 | 95.9 | 88.6 (inactive) | 92.6 (inactive) |
| Cc1ccc(C(=O)Nc2ccc(S(=O)(=O)[O-])c3cc(S(=O)(=O)[O-])cc(S(=O)(=O)[O-])c23)cc1NC(=O)c1cccc(NC(=O)Nc2cccc(C(=O)Nc3cc(C(=O)Nc4ccc(S(=O)(=O)[O-])c5cc(S(=O)(=O)[O-])cc(S(=O)(=O)[O-])c45)ccc3C)c2)c1.[Na+].[Na+].[Na+].[Na+].[Na+].[Na+] [Suramin hexasodium] | 101 | 101 | 98.5 (inactive) | 102 (inactive) |
| CN(C)CCCN1c2ccccc2Sc2ccc(Cl)cc21.Cl [Chlorpromazine hydrochloride] | 88.5 | 64.4 | 135 (active) | 144 (active) |
| Nc1nc(Cl)nc2c1ncn2C1OC(CO)C(O)C1O (configuration not stated) [2-Chloroadenosine] | 99.3 | 119 | 87.8 (inactive) | 89 (inactive) |
| C#CC1(O)CCC2C3C(C)CC4=C(CCC(=O)C4)C3CCC21C (configuration not stated) [Tibolone] | 100 | 96.7 | 102 (inactive) | 110 (inactive) |
| O=C(O)C(O)C(O)C(=O)O.O=C(c1ccc(F)cc1)C1CCN(CCn2c(=O)[nH]c3ccccc3c2=O)CC1 [Ketanserin tartrate] | 96.9 | 93.1 | 106 (inactive) | 104 (inactive) |
| Cc1cnc(C(=O)O)c[n+]1[O-] [Acipimox] | 100 | 108 | 95.2 (inactive) | 104 (inactive) |
| COc1cc(/C=C/C(=O)NCCn2c(C)cc3ccccc32)cc(OC)c1OC | 103 | 96.6 | 103 (inactive) | 106 (inactive) |
| Nc1ncn(C2OC(CO)C(O)C2O)c(=O)n1 (configuration not stated) [5-azacytidine] | 65.7 | 78 | 101 (inactive) | 150 (active) |
| OC1C=C2CCN3Cc4cc5c(cc4C(C1O)C23)OCO5 (configuration not stated) [Lycorine] | 67.4 | 53.3 | 120 (inactive) | 180 (active) |
| CN(C)CCCn1cc(C2=C(c3c[nH]c4ccccc34)C(=O)NC2=O)c2ccccc21 [Bisindolylmaleimide I] | 85.8 | 80.3 | 111 (inactive) | 131 (inactive) |
| Cl.O=C(NCCCCN1CCN(c2cccc(Cl)c2Cl)CC1)c1ccc2c(c1)Cc1ccccc1-2 | 93.5 | 98.2 | 96.4 (inactive) | 116 (inactive) |
| CC(NC(CCc1ccccc1)C(=O)O)C(=O)N1CCCC1C(=O)O (configuration not stated) [Enalaprilat] | 98.7 | 86.2 | 104 (inactive) | 96.9 (inactive) |
| O=C(Nc1ccc(Cl)cc1)C1CCCN(C(=O)c2cccc(-c3ccco3)c2)C1 (configuration not stated) | 86.8 | 98.7 | 95.1 (inactive) | 116 (inactive) |
| Nc1c(C(=O)O)c2nc3c(C(=O)O)cccc3oc-2cc1=O [2-amino-3-oxo-3H-phenoxazine-1,9-dicarboxylic acid] | 92 | 88.1 | 110 (inactive) | 101 (inactive) |
| CCC1C(=O)OCC1Cc1cncn1C.Cl (single isomer, unassigned; (+)) [(+)-Pilocarpine hydrochloride] | 97.7 | 93.1 | 102 (inactive) | 101 (inactive) |
| COc1ccc(Cl)cc1NC(=O)Nc1cc(C)nc2ccccc12 [IGF-1R Inhibitor II] | 103 | 97.7 | 98.8 (inactive) | 106 (inactive) |
| CCCCCC(O)C=CC1C(O)CC2OC(=CCCCC(=O)[O-])CC21.[Na+] (configuration not stated) [Prostaglandin I2 Na] | 101 | 98.1 | 94.1 (inactive) | 98.3 (inactive) |
| CNCCC(Oc1ccc(C(F)(F)F)cc1)c1ccccc1 (configuration not stated) [Fluoxetine] | 99.3 | 94.1 | 100 (inactive) | 135 (inactive) |
